Measured values: PubChem BioAssay (NCATS)
Inconclusive results are not listed. A call without a number means that no potency is given here. Activity calls are given as the source filed them. Calls come from the whole dose curve; as a rule, active = well fitted curve in the direction sought with a large enough effect; inconclusive = small, poorly fitted or top-dose-only effect, or another doubt; inactive = no such curve, though single readings can be large; an effect the other way counts as inactive or inconclusive.

Legend:
[1] = target: Aldehyde dehydrogenase, mitochondrial (Homo sapiens) (UniProt P05091); assay: qHTS for Inhibitors of the Aldehyde Dehydrogenase Family (ALDH2) Primary screen (AID 2061308); note: nearly all actives have a fitted effect of over 55% in size
[2] = target: Retinaldehyde dehydrogenase 3 (Homo sapiens) (UniProt P47895); assay: qHTS for Inhibitors of the Aldehyde Dehydrogenase Family (ALDH1A3) Primary screen (AID 2061315)

| SMILES | Potency [1] | Potency [2] |
| --- | --- | --- |
| O=C(Nc1nnc(-c2ccncc2)s1)Nc1cc(C(F)(F)F)ccc1F | inactive | inactive |
| CCOC(=O)c1c(/C=N/Nc2ccccc2)c2sc(C)cc2n1C | inactive | inactive |
| C=C[C@H](/C=C\c1ccc(O)cc1)c1ccc(O)cc1 | inactive | inactive |
| COc1cccc(CNc2ccc(S(=O)(=O)Nc3nc(C)cs3)cc2)c1O | inactive | inactive |
| CC1(C)CCCC2(C)C1C(OC(=O)/C=C/C=C/C=O)C=C1COC(=O)C12O (stereo not drawn) | inactive | inactive |
| CC(C)(C)OC(=O)Cc1nnc(C(C(=O)OCc2ccccc2)c2ccccc2)s1 (stereo not drawn) | inactive | inactive |
| O=C(O)c1ccc(-c2noc(-c3cccc(Cl)c3)n2)cc1 | inactive | inactive |
| O=C(O)c1ccc2c(c1)C(=O)N([C@H](Cc1ccc([N+](=O)[O-])cc1)C(=O)O)C2=O | inactive | inactive |
| COc1ccc(-c2cnc(-c3cccc4c3-c3ccccc3C4=O)o2)cc1 | inactive | inactive |
| Cc1nc(Nc2ccccc2)c2nc(-c3ccccc3)n(CCN3CCOCC3)c2n1 | inactive | inactive |
| O=C1CN(S(=O)(=O)c2ccc3c(c2)OCCO3)CCN1S(=O)(=O)c1c(F)cccc1F | inactive | inactive |
| CCOC(=O)c1nn(-c2ccccc2)c(=O)c2c(N)sc(C)c12 | inactive | inactive |
| COc1ccccc1-c1nnc2n1N=C(c1c(OC)cccc1OC)CS2 | inactive | inactive |
| O=C(OCc1ccccc1)N1CCN(C(=O)[C@H](Cc2ccc(O[S+](=O)([O-])c3cccc4cnccc34)cc2)N[S+](=O)([O-])c2cccc3cnccc23)CC1 | inactive | inactive |
